Test [1] can be described thus: qHTS for Inhibitors of Plasmodium falciparum (HB3) proliferation (AID 504318). Further: nearly all actives have a fitted effect of over 60% in size. The essentials:
(§1)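 Parasite growth measured as SYBR Green DNA fluorescence (ex 485, em 535 nm) after overnight lysis following 72 h culture at 37 °C, 0.3% parasitemia, 2.5% hematocrit. Values normalized against DMSO and 0.29 uM artemisinin controls, with plate-stack correction.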

The target of test [2] is Atrial natriuretic peptide receptor 1 (Homo sapiens) (UniProt P16066). Nature of the test: Natriuretic polypeptide receptor (hNpr1) antagonism - Pilot CMLD screen (AID 1347052; calls by dose curve;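 further: HEK293 cells with hNpr1 stimulated by hNppA peptide at 0.1 nM; cGMP level read as GloSensor luciferase luminescence after agonist stimulation; series mostly up to about 9.2 µM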).
Test [3] is described as follows: qHTS for Inhibitors of Plasmodium falciparum (7G8) proliferation (AID 504316). Further: potency means the concentration at half of the fitted maximal effect; nearly all actives have a fitted effect of over 65% in size. The essentials: as §1
(qHTS replaces the single test concentration by a dilution series.)

Test [4] can be described thus: qHTS for Inhibitors of Plasmodium falciparum (CP250) proliferation (AID 504320). The essentials:
as §1

Inconclusive results are not listed. Active and inactive are the calls of the source. Unless noted, the call rests on the fitted dose curve; in most records, active means well fitted curve in the direction sought with a large enough effect; inconclusive means small, poorly fitted or top-dose-only effect, or another doubt; inactive means no such curve, though single readings can be large; an effect the other way counts as inactive or inconclusive.

The results in this text go back to PubChem BioAssay (NCATS).

Atrial natriuretic peptide receptor 1 (Homo sapiens), sequence (P16066 whole entry, looked up): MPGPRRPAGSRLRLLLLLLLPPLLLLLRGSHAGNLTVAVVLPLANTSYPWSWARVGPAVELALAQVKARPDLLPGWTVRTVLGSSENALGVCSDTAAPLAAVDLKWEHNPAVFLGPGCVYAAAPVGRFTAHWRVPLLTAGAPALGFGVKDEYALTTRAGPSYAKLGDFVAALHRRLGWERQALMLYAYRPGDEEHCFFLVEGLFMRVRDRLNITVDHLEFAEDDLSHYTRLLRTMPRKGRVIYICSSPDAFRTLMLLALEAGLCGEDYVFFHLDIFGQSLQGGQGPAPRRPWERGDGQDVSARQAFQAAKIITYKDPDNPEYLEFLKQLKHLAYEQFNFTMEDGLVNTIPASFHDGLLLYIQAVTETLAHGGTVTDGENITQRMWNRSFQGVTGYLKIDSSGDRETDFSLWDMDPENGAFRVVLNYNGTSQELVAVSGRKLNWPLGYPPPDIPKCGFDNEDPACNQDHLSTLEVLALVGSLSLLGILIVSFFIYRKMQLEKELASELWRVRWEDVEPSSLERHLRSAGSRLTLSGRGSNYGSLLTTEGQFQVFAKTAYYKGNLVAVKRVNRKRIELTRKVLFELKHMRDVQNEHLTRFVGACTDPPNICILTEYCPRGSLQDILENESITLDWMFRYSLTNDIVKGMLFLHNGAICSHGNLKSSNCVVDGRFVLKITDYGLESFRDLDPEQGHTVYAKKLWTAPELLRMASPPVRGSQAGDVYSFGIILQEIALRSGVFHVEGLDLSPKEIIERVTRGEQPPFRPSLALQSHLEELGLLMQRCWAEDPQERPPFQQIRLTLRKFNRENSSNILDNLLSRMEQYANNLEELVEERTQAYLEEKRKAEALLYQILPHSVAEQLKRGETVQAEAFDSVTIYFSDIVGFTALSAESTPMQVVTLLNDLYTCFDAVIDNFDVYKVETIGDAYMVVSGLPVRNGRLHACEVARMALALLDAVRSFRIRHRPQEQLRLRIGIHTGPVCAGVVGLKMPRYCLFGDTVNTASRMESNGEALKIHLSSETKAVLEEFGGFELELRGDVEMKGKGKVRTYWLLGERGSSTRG

`C#CCN1C(=O)[C@]2(O[C@H](COc3ccccc3)CC3=CCCC32)c2c(Br)cccc21` (stereo partly drawn): the Potency entry in test [1] and in test [2] was “inactive” in each case.
`C[C@@H]1CC[C@H]2C(=O)N(Cc3ccc(Cl)cc3)C[C@@H](O)CN2[C@H]1c1cccc(Br)c1`: the Potency in test [3] is 1.51 µM (active). The Potency entry in test [4] and in test [2] was “inactive” in each case.
For `Cc1cc2c(c(=O)n1-c1ccccc1)[C@H]1O[C@](c3ccsc3)(Cc3ccccc31)O2`, the Potency in test [3] was 1.51 µM (active). For the same compound, the Potency result in test [4] and in test [2] was “inactive” each time.
